# Laboratory results as given in the antibiotic and cytotoxicity screens of Wong et al. (2023).
# The campaign covered roughly 39,000 compounds. About 1,500 (3.8%) were called active. This excerpt belongs to a sample that is enriched for actives.
# System: HSkMC (human skeletal muscle cells)
# Assay: cytotoxicity call (relative viability < 0.9)
# Conditions: 10 µM
row,Compound,cytotoxicity call
1,COc1ccc(S(=O)(=O)Nc2ccc3c(c2)C(=O)N([C@@H](C)CO)C[C@@H](C)[C@H](CN(C)Cc2ccc(C(F)(F)F)cc2)OCCCC[C@@H](C)O3)cc1,active
2,C[C@@H]1CCCCO[C@@H](CN(C)C(=O)CCC(F)(F)F)[C@H](C)CN([C@H](C)CO)C(=O)c2cc(NC(=O)c3ccccc3)ccc2O1,inactive
3,C[C@@H]1CN([C@H](C)CO)C(=O)c2cc(NC(=O)Nc3cccc4ccccc34)ccc2O[C@H]1CN(C)Cc1ccc(C(F)(F)F)cc1,inactive
4,CCS(=O)(=O)N1C[C@]2(C1)CN([C@@H](CO)c1c2c2ccc(cc2n1C)OC)C(=O)Nc1cccc(c1)F,inactive
5,COc1ccc(CN(C)C[C@@H]2OCCCC[C@@H](C)Oc3ccc(NC(=O)Nc4cccc5ccccc45)cc3C(=O)N([C@H](C)CO)C[C@@H]2C)cc1,inactive
6,Cc1ccc(S(=O)(=O)Nc2ccc3c(c2)C(=O)N([C@H](C)CO)C[C@@H](C)[C@@H](CN(C)Cc2ccc(C(F)(F)F)cc2)O3)cc1,active
7,O=C1OCCN/C1=C/C(=O)c1ccccc1,inactive
8,O=C(O)CCC(=O)O,inactive
9,C[C@@H]1CN([C@@H](C)CO)C(=O)c2cc(NC(=O)C3CCCCC3)ccc2O[C@@H](C)CCCCO[C@@H]1CN(C)C(=O)c1ccncc1,inactive
10,CCOC(=O)c1c(CN2CCN(c3ccccc3)CC2)n(C2CCCCC2)c2cc(Br)c(O)cc12,active
11,COc1ccccc1CNC(=O)C[C@H]1CC[C@H]2[C@@H](COC[C@H](O)CN2C(=O)Nc2ccc(F)cc2)O1,inactive
12,C[C@@H]1CN([C@H](C)CO)C(=O)c2cc(NC(=O)Cc3ccccc3)ccc2O[C@@H](C)CCCCO[C@H]1CN(C)Cc1ccc(Cl)c(Cl)c1,active
13,C[C@@H]1CCCCO[C@H](CN(C)S(=O)(=O)c2cccs2)[C@@H](C)CN([C@@H](C)CO)C(=O)c2cc(NC(=O)Nc3ccc(C(F)(F)F)cc3)ccc2O1,active
14,O[C@H]1[C@H](O)[C@@H](O)[C@H](O)[C@H](O)[C@H]1O,inactive
15,C[C@@H]1CCCCO[C@@H](CN(C)C(=O)Cc2ccccc2)[C@@H](C)CN([C@@H](C)CO)C(=O)c2cc(NS(=O)(=O)c3ccc(F)cc3)ccc2O1,inactive
16,NCc1nncn1-c1ccc(F)cc1,inactive
17,c1ccc(Nc2ncnc3cc(-c4ccccc4)sc23)cc1,inactive
18,C[C@H](CO)N1C[C@H](C)[C@H](CN(C)CC2CC2)OCCCC[C@H](C)Oc2ccc(NC(=O)Nc3ccccc3)cc2C1=O,inactive
19,CC1(C)C(=O)C=CC2(C)C1C=CC1(C)C2CCC2(C)C(c3ccoc3)OC(=O)C3OC312 (stereo not drawn),active

row,Compound,cytotoxicity call
1,CC(C)N1C[C@H](C)[C@@H](CN(C)Cc2ccc(Cl)c(Cl)c2)Oc2c(C(=O)Nc3ccncc3)cccc2C1=O,inactive
2,COc1ccc(NC(=O)N(C)C[C@H]2OCCCC[C@@H](C)Oc3ccc(NS(=O)(=O)c4ccc(F)cc4)cc3C(=O)N([C@@H](C)CO)C[C@H]2C)cc1,inactive
3,Cc1noc(C)c1S(=O)(=O)N(C)C[C@H]1OCCCC[C@H](C)Oc2ccc(NC(=O)Nc3ccccc3)cc2C(=O)N([C@H](C)CO)C[C@H]1C,inactive
4,C[C@H]1CN([C@@H](C)CO)S(=O)(=O)c2ccc(C#Cc3ccccc3F)cc2O[C@@H]1CN(C)C(=O)c1ccc2c(c1)OCO2,inactive
5,C[C@@H]1CN([C@H](C)CO)C(=O)Cc2cc(NC(=O)Nc3ccc(F)cc3)ccc2O[C@@H]1CN(C)Cc1ccc(Oc2ccccc2)cc1,active
6,C[C@H](CO)N1C[C@H](C)[C@@H](CN(C)Cc2ccc(-c3ccccc3)cc2)Oc2ccc(NS(=O)(=O)c3ccc(Cl)cc3)cc2CC1=O,inactive
7,CC(CCC(=O)O)C1CCC2C3C(O)CC4CC(O)CCC4(C)C3CCC12C (stereo not drawn),inactive
8,C[C@H]1CN([C@@H](C)CO)C(=O)Cc2cc(NC(=O)CCCN(C)C)ccc2O[C@@H]1CN(C)C(=O)Nc1ccc2c(c1)OCO2,inactive
9,C[C@@H]1CN([C@@H](C)CO)S(=O)(=O)c2ccc(C#CC3(O)CCCC3)cc2O[C@H]1CN(C)C(=O)Nc1ccccc1,inactive
10,NCc1ccc(C(=O)O)cc1,inactive
11,CC(C)NC(=O)Nc1ccc2c(c1)CC(=O)N([C@@H](C)CO)C[C@@H](C)[C@H](CN(C)C(=O)NC1CCCCC1)O2,inactive
12,O=C(NC1Cc2ccccc2C1)[C@H]1[C@H](CO)[C@H]2Cn3c(cccc3=O)[C@H]2N1C(=O)c1cnccn1,inactive
13,C[C@H](CO)N1C[C@H](C)[C@H](CN(C)S(=O)(=O)c2ccccc2)OCCCC[C@H](C)Oc2ccc(NC(=O)NC3CCCCC3)cc2C1=O,inactive
14,C[C@@H]1CCCCO[C@@H](CN(C)CC2CCCCC2)[C@H](C)CN([C@H](C)CO)C(=O)c2cc(NC(=O)CCC(F)(F)F)ccc2O1,inactive
15,C[C@H](O)C#Cc1cnc2c(c1)C(=O)N([C@@H](C)CO)C[C@@H](C)[C@@H](CN(C)C(=O)Nc1ccc(C(F)(F)F)cc1)O2,inactive
16,COc1ccc2c3c(n(c2c1)C)[C@@H](CO)N(CC1CC1)C[C@]13CCN(CC1)S(=O)(=O)c1cn(cn1)C,inactive
17,C[C@H]1CN([C@@H](C)CO)C(=O)Cc2cc(NC(=O)C3CCCCC3)ccc2O[C@H]1CN(C)C(=O)Nc1ccc(C(F)(F)F)cc1,inactive
18,CC(C)NC(=O)N(C)C[C@@H]1Oc2ccc(NC(=O)Cc3ccccc3)cc2C(=O)N([C@@H](C)CO)C[C@@H]1C,inactive
19,O=C(C[C@H]1C[C@H]2c3cc(NC(=O)C4CCOCC4)ccc3O[C@H]2[C@H](CO)O1)NCc1ccc2c(c1)OCO2,inactive
